PubChem BioAssay AID920 (The Scripps Research Institute Molecular Screening Center, 2007)
Screen size: about 200,000 compounds; about 700 (0.35%) were called active. The full list was thinned out, with actives kept by preference. Values without a mark were called inactive.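 The calls were made as follows: active = inhibition above a set limit, the mean inhibition across all tested compounds plus 3 SD (cut at about 34% in these data); inactive = the rest.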

Test: blockers of IFN-gamma driven STAT1 reporter – cell-based, HTS, luciferase reporter, primary screen (AID 920);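 also: 0% = IFN-gamma with DMSO and 100% = IFN-gamma with 300 µM nifuroxazide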
Conditions: NIH 3T3 STAT1-luciferase reporter, luminescence, at 5.5 µM, active compounds read high
In the case of `OCCC1CN(Cc2cccc(O)c2)CCN1CCc1ccccc1` (configuration not stated), the inhibition is reported as 8.18%.
`CC1CC(C)(C)NC(=S)N1CCC(=O)N1CCN(Cc2ccccc2)CC1` (configuration not stated) gave an inhibition of -1.54%.
Molecule `COc1ccc(N2C(=O)CC(SC(C)C)C2=O)cc1` (configuration not stated) has an inhibition of 2.11%.
Molecule `CCn1c(CSc2nc(C)cc(C)n2)nnc1SCC(N)=O` has an inhibition of -4.79%.
Work on `CCNC(=S)NNC(=O)c1ccc2ncccc2c1` yielded an inhibition of -9.62%.
Molecule `CCc1cc2c(NC3CCCC3)ncnc2s1` has an inhibition of 22.1%.
With `CCCC(=O)Nc1ccccc1N1CCN(C(=O)c2ccccc2)CC1` the inhibition was 34.8% (active).
In the case of `CCc1ccc2oc(-c3ccc(N)cc3)nc2c1`, the inhibition is reported as 34.5% (active).
With `CS(=O)(=O)N(Cc1ccccc1)c1ccc(C(=O)NN=C2CCCCCC2)cc1` the inhibition was 6.58%.
`COCCNC(=S)N1CCC(NC(=O)C23CC4CC(CC(C4)C2)C3)CC1` showed an inhibition of -0.94%.
Molecule `Nc1ccc(Oc2ccc(Cl)cc2)cc1` has an inhibition of -14.9%.
For `O=C(CSC(=S)N1CCOCC1)c1ccccc1`, the inhibition was -27.1%.
Work on `COc1ccc(OCc2cccc(C(=O)N3CCCC3)c2)cc1` yielded an inhibition of 17.5%.
`CC(=O)NC(Cc1ccc(F)c(F)c1)C(=O)NC1CCN(c2nnnn2-c2ccccc2)CC1` (configuration not stated) showed an inhibition of 5.49%.
Work on `O=C(CSCc1ccccc1)N1CCc2ccccc21` yielded an inhibition of -41.3%.
`COc1ccc(NC(=S)NCCN2CCC(C)CC2)cc1` showed an inhibition of 4.93%.
Work on `Cc1ccc(Oc2ccc(N)cc2)cc1` yielded an inhibition of -19.6%.
`Cc1ccc2[nH]c(C)c(CCNC(=O)NC3CCCCC3)c2c1` gave an inhibition of 8.57%.
Molecule `CC(C)/C=N/NC(=O)c1cc(Br)ccc1O` has an inhibition of 11.2%.
For `CC(C)(C)c1ccc(Oc2ccc(N)cc2)cc1`, the inhibition was 64.1% (active).
For `CCc1cc2c(SCC(=O)Nc3ncc(Cl)c(C)c3Cl)ncnc2s1`, the inhibition was -4.22%.
For `CCCCOc1ccc(C(=O)NCC(=O)OCC(=O)N2CCN(S(=O)(=O)c3ccc(C)cc3C)CC2)cc1`, the inhibition was -1.91%.
`Fc1ccc2[nH]c3c(N4CCSCC4)ncnc3c2c1` showed an inhibition of 25.6%.
With `COc1ccc(CCC(=O)OCC(=O)Nc2ccc(C)c(S(=O)(=O)N(C)C)c2)cc1` the inhibition was 1.53%.
Work on `O=C(NNC(=O)C1CCN(c2ncccn2)CC1)c1ccccc1` yielded an inhibition of -0.55%.
Molecule `CCNC(=O)COc1cc(C)c(Br)c(C)c1` has an inhibition of -0.94%.
For `COc1cc(SC)ccc1C(=O)Nc1nc(C)cs1`, the inhibition was 93.3% (active).
Molecule `Cc1ccccc1-n1cc(CNC(=O)CC2C(=O)NCCN2C/C=C/c2ccccc2)cn1` (configuration not stated) has an inhibition of -1.08%.
`O=C(COc1ccccc1)Nc1ccc(N2CCN(C(=O)c3cccs3)CC2)cc1` gave an inhibition of -5.48%.
For `Cn1cccc1/C=C1\SC(=S)N(NC(=O)c2ccc(Cl)cc2)C1=O`, the inhibition was -4.58%.
With `Cc1ccc(C2=Nc3c(ccc4ccccc34)C(c3ccncc3)=NN2)cc1` the inhibition was 66.7% (active).
With `Nc1ccc(OCC(O)C[n+]2ccc(CCS(=O)(=O)[O-])cc2)cc1` (configuration not stated) the inhibition was 0.06%.
Molecule `C#CCOCCOCCOCCNc1nc(N2CCN(C(=O)[C@H](C(C)C)n3cc(CCO)nn3)CC2)nc(N2CCN(C(=O)[C@H]([C@@H](C)CC)n3cc(CCCN=C(N)N)nn3)CC2)n1` has an inhibition of -0.51%.
In the case of `COC(=O)C1=CN(Cc2ccc(OC)c(OC)c2)C=C(C(=O)OC)C1c1cccs1`, the inhibition is reported as 59.2% (active).
`COc1cc(SC)ccc1C(=O)Nc1cc(C)ccn1` gave an inhibition of -2.53%.
With `Cc1nn(C)cc1C(=O)Nc1ccccc1Br` the inhibition was -7.01%.
Molecule `CCOC(=O)C1C(c2ccc(Cl)cc2)NC(=S)NC1(O)C(F)(F)F` (configuration not stated) has an inhibition of 10.5%.
For `COc1ccc(-c2noc(-c3ccc(C)cc3)n2)cc1`, the inhibition was -36.1%.
`Cc1cc(O)c(NC(=O)c2ccc(C)c([N+](=O)[O-])c2)cc1C` showed an inhibition of -3.86%.
For `CCC(C)NC(=O)c1c(N)n(/N=C/c2cccs2)c2nc3ccccc3nc12` (configuration not stated), the inhibition was 39.4% (active).
In the case of `CCOC(=O)C(=CNc1cccc(C)n1)C(=O)OCC`, the inhibition is reported as 43.5% (active).
Work on `CCN(CC)C(=O)CN(c1cccc([N+](=O)[O-])c1)S(=O)(=O)c1ccccc1` yielded an inhibition of 3.4%.
For `COc1ccc(C(=O)Nc2ccccc2C(=O)N/N=C/c2ccccc2OC)cc1`, the inhibition was 58.5% (active).
In the case of `COc1ccc(C2c3c(C)nn(-c4ccccc4)c3NC(=O)N2c2ccccc2)cc1` (configuration not stated), the inhibition is reported as -3.45%.
In the case of `Cc1ncoc1C(=O)NCCC(c1ccccc1)c1ccccc1`, the inhibition is reported as -1.04%.
In the case of `C=CCn1c(C)cc(C2=NNC(=NCC)SC2)c1C`, the inhibition is reported as 94.7% (active).
`CCc1ccc2c(c1)C(c1ccc([N+](=O)[O-])cc1)=NNC(c1ccccc1)=N2` showed an inhibition of 5.38%.
Work on `O=C1CC(c2c(F)cccc2Cl)C(n2cncn2)C(O)=C1C1NCCc2ccccc21` (configuration not stated) yielded an inhibition of -3.15%.
`O=C(O)CSc1nnc(-c2ccc3c(c2)OCO3)n1-c1ccccc1` showed an inhibition of -5.92%.
`Cc1ccsc1C(=O)OCC(=O)c1cc2ccccc2o1` showed an inhibition of -6.53%.
With `CCOc1ncccc1C(=O)OCc1cn2cc(Cl)ccc2n1` the inhibition was -9.01%.
`Cc1ccc(CN2C(=O)N/C(=C/c3cc(C)n(-c4ccccn4)c3C)C2=O)cc1` gave an inhibition of -13.2%.
Molecule `CCC(C)Sc1nnc(-c2c[nH]c3ccccc23)n1CCOC` (configuration not stated) has an inhibition of 3.54%.
In the case of `Cc1noc(C)c1/C=N/Nc1ccc2ccccc2n1`, the inhibition is reported as -64.7%.
For `Cc1ccc(-n2c(SCC(=O)Nc3ncc(Cl)cc3Cl)nc3ccccc32)cc1`, the inhibition was 12.4%.
`C=CCn1c(CCc2ccc(OC(C)C)cc2)n[nH]c1=S` gave an inhibition of -6.91%.
For `COc1ccc(/C=N/NC(=O)c2ccccc2)cc1OS(=O)(=O)c1ccccc1`, the inhibition was 6.31%.
`O=C(COC(=O)c1ccc(F)cc1)Nc1nc2ccc([N+](=O)[O-])cc2s1` gave an inhibition of -0.42%.
In the case of `COc1cccc(-c2nn(-c3ccccc3)cc2/C=C(\C#N)C(=O)NCCCn2ccnc2)c1`, the inhibition is reported as -6.77%.
With `Clc1ccc2nc(CSc3ccccc3)cn2c1` the inhibition was 35.4% (active).
Molecule `Cc1ccc(C(C)(C)C)c(OCCCCN2CCCC2)c1` has an inhibition of 9.92%.
`Cc1nc(CN2CCN(C(=O)CCc3nnc(Cc4c[nH]c5ccccc45)o3)CC2)cs1` gave an inhibition of 0.65%.
Work on `CCOc1ccc(OCc2ccc(C(=O)Nc3cccc(C)n3)o2)cc1` yielded an inhibition of -24.1%.
In the case of `CN(c1ccc2nc3ccccc3c(=O)n2n1)C1CCCCC1`, the inhibition is reported as 90.1% (active).
With `CN(Cc1cccnc1)C(=O)c1cc(COc2ccc3ncccc3c2)on1` the inhibition was 34.3% (active).
In the case of `CN(C)CCNC(CC(=O)Nc1ccc(Cl)c(Cl)c1)C(=O)O` (configuration not stated), the inhibition is reported as 0.9%.
Work on `COc1ccc(CC(=O)Nc2cc(S(=O)(=O)N3CCCCC3)ccc2N2CCN(C)CC2)cc1` yielded an inhibition of 1.82%.
In the case of `Cc1cccc(N2CCN(c3ccc(NC(=O)/C=C\C(=O)O)cc3)CC2)c1`, the inhibition is reported as 1.29%.
`COc1ccc(C2CC(c3cccs3)=NN2C(=O)CSc2nncs2)cc1OC` (configuration not stated) showed an inhibition of 17%.
Work on `O=C(c1cccc([N+](=O)[O-])c1)N1CCN(C(=O)c2ccco2)CC1` yielded an inhibition of 1.07%.
For `CN1c2ccccc2-c2nc3ccccc3n2C1c1ccco1` (configuration not stated), the inhibition was -3.93%.
In the case of `Cc1ccc(CN(C)CC(=O)Nc2cccc([N+](=O)[O-])c2)o1`, the inhibition is reported as 8.85%.
With `O=C(CCl)N(Cc1cccc([N+](=O)[O-])c1)c1cccc(Cl)c1` the inhibition was 60.4% (active).
For `CCOC(=O)N1CCN(C(=O)C2CCN(c3ncnc4c3sc3cccc(F)c34)CC2)CC1`, the inhibition was 37.1% (active).
In the case of `Cc1ccc(-c2nc(-c3cccnc3)sc2CC(=O)Nc2ccc(C)c(Cl)c2)cc1`, the inhibition is reported as 13.7%.
`Cc1cc(N2CCN(Cc3ccc4c(c3)OCO4)CC2)n2ncnc2n1` gave an inhibition of 6.31%.
In the case of `CCc1cc2c(N3CCN(c4nnc(CC)s4)CC3)ncnc2s1`, the inhibition is reported as 51.2% (active).
With `CCCCOC(=O)CCCc1ccc([N+](=O)[O-])cc1[N+](=O)[O-]` the inhibition was 6.62%.
`Cn1cccc1-c1nc2ccccc2n1C` gave an inhibition of -1.19%.
Work on `COc1ccc(-c2cn3ccsc3n2)cc1` yielded an inhibition of -38.6%.
In the case of `CC1=C(C)CC(C(=O)NC(C)CCc2ccccc2)C(C(=O)O)C1` (configuration not stated), the inhibition is reported as -0.81%.
In the case of `COCCn1c(C)cc(C2=NNC(=Nc3ccc(F)cc3)SC2)c1C`, the inhibition is reported as -36.4%.
`O=c1cc(CSc2ccc(Cl)cc2)nc(N2CCOCC2)[nH]1` gave an inhibition of 2.61%.
Molecule `Cc1ccc(-c2cn3cc([N+](=O)[O-])ccc3n2)cc1` has an inhibition of -37.1%.
Molecule `CC(C)Cn1c(N)c(C(=O)NCc2cccs2)c2nc3ccccc3nc21` has an inhibition of -2.91%.
With `COc1ccc(-c2nc(-c3ccccc3)no2)c(OC)c1` the inhibition was 60.8% (active).
With `Cc1ccc(C(=O)Cn2cccn2)cc1` the inhibition was -6.86%.
In the case of `Cc1noc(C)c1CCC(=O)O`, the inhibition is reported as 3.78%.
In the case of `CC(CC(=O)O)CC(=O)NNC(=O)c1cccc(Br)c1` (configuration not stated), the inhibition is reported as -8.27%.
Work on `CCc1nnc(NC(=O)CCCSc2nc3ccccc3[nH]2)s1` yielded an inhibition of 20.4%.
In the case of `O=C(Nc1ccccc1N1CCN(C(=O)c2ccccc2)CC1)c1ccc2c(c1)OCO2`, the inhibition is reported as 2.21%.
Molecule `CSC(=S)N/N=C/c1c[nH]c2ccccc12` has an inhibition of -6.4%.
In the case of `S=C(Nc1ccc(Br)cc1Cl)N1CCC2(CC1)OCCO2`, the inhibition is reported as -18.2%.
Work on `CSc1ccc(CN(C)CC(=O)NCc2ccc(F)cc2)cc1` yielded an inhibition of -7.18%.
For `O=c1cnnc(Nc2ccccc2F)[nH]1`, the inhibition was -3.73%.
With `O=C(COC(=O)CCc1ccc(S(=O)(=O)N2CCOCC2)cc1)Nc1cccc(Cl)c1` the inhibition was -8.09%.
Molecule `Cn1c(NC(=O)c2ccc3c(c2)OCO3)cc(=O)n(C)c1=O` has an inhibition of 0.99%.
